Drawing on the OligoGym collection, this text covers sensor-assay potency score (higher = more potent) for 36 sequences.
Note: reference of the scale not given here.

The target in the first assay is MPHOSPH9. Put plainly: pooled miR-30 sensor sort-seq; sequence = guide strand. As to conditions: shRNA.
Consider TAGATCTTGAACCTCCATCTTC, for which the sensor-assay potency score (higher = more potent) was -0.263.
The sequence TTAAAGACACATGACACTCTTC showed a sensor-assay potency score (higher = more potent) of 0.499.
For the sequence TTGCTTGTGAAAATGAGTCTAT, the sensor-assay potency score (higher = more potent) is -0.111.
In the case of TTGAGCTTCTTTATCATCTGAG, the sensor-assay potency score (higher = more potent) came out at 0.656.
Same read-out and setting: the value for TTTATCAACAAGCTTGTTGATG was -0.498; that for TTCATCTACAGTGTTGACCGAG was 0.377; that for TTTGGTGACACATCTGTGGAAG was -0.32.
Turning to TTGTTGATGAACTTCCAGGTGA, the sensor-assay potency score (higher = more potent) is -0.421.
In the case of TAACGTAGGATCTAGAGTCAGG, the sensor-assay potency score (higher = more potent) was -0.553.
Consider TATTTGTTTAGAAACAAGCTGC, for which the sensor-assay potency score (higher = more potent) was 0.128.
TTACAATGTAGAACAAGTCTAT returned a sensor-assay potency score (higher = more potent) of 0.128.
For TTGTTTAGAAACAAGCTGCTTC, the sensor-assay potency score (higher = more potent) was 0.601.

The target of a further assay is MPST. The assay is described as above. As to conditions: shRNA.
TTGAGTGAAGAAACACTCTCTT displayed a sensor-assay potency score (higher = more potent) of 0.653.
Sequence TTGATGTCCTCGTAGGTCTTGA displayed a sensor-assay potency score (higher = more potent) of -0.443.
TGAGTGAAGAAACACTCTCTTG came in with a sensor-assay potency score (higher = more potent) of -1.53.
For TCGTAGGTCTTGATGAAGGCGG, the sensor-assay potency score (higher = more potent) was -0.615.
Take TAGGTCTTGATGAAGGCGGGGT: the sensor-assay potency score (higher = more potent) was determined as 0.122.
Same read-out and setting: with TCGATGTCGAAGAAAGCGGCGC the figure was -0.934.
Sequence TACCACTCCACCCAGGAGCCAT returned a sensor-assay potency score (higher = more potent) of -1.23.
For the sequence TGAAGAAACACTCTCTTGGTGA, the sensor-assay potency score (higher = more potent) was -0.0211.
On the same count and under the same terms, the value for TTCTCCTTGATGTCCTCGTAGG was -1.08; that for TTCTCCTGGAACAGATGGCGGA was -0.871.
The sequence TCGTAGATCACGACGTGGGTGG gave a sensor-assay potency score (higher = more potent) of -0.279.
The sequence TTAGACAGGTCCACTTTCTTCT yielded a sensor-assay potency score (higher = more potent) of 0.441.

The next assay concerns the target MPZL1. The description is as above. As to conditions: shRNA.
Consider TACACCACAGACTCTGACTTGT, for which the sensor-assay potency score (higher = more potent) was 0.413.
On the same count and under the same terms, with ATATTTTCTATGTTGATTGATG the figure was -0.933.
Still for that read-out and setting: with TTTTCTATGTTGATTGATGCAT the figure was -0.358; with TTTTCTACGACATAGAGCCTAA, -0.79.
Consider TAACTGTGCATATATGACTGGG, for which the sensor-assay potency score (higher = more potent) was -0.763.
TTGACATCACAGATATAGGTGC: the sensor-assay potency score (higher = more potent) came to 0.0652.
Same read-out and setting: with TTGTGTACCATTTGCCACGAAG the figure was -1.44; with TATTTATACATATCCTTTGTAC, -0.807.
TTTCTATGTTGATTGATGCATC displayed a sensor-assay potency score (higher = more potent) of -0.949.
The sequence TATTCTCTTAATTCTTTCGGAT yielded a sensor-assay potency score (higher = more potent) of -0.74.
Sequence TTTGACATCACAGATATAGGTG came in with a sensor-assay potency score (higher = more potent) of 0.376.
TTTTTCTACGACATAGAGCCTA displayed a sensor-assay potency score (higher = more potent) of -0.173.
